Assay outcomes deposited in PubChem by National Center for Advancing Translational Sciences (NCATS).
G9a block = qHTS Assay for Inhibitors of Histone Lysine Methyltransferase G9a | 8.8% of 350,000 active | G9a H3K9 monomethylation, AlphaScreen, 2 h | Potency, µM (doses to about 102 µM), without a hit: at the highest dose activity, negative = inhibition, hits mostly inhibitors | Histone-lysine N-methyltransferase EHMT2 (Homo sapiens), Q96KQ7; also: % is scaled to controls: 0 for no effect and ±100 for the full control effect; nearly all actives have a fitted effect of over 75% in size
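Using a bead-based AlphaScreen, monomethylated H3K9 product from 2 h room-temperature reactions (G9a 20 nM, peptide 500 nM, SAM 20 uM) was detected with 0.5 ug/mL rabbit anti-H3K9me1 antibody.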
JMJD2A Tudor inh = qHTS Assay for Inhibitors of JMJD2A-Tudor Domain; Lysine-specific demethylase 4A (Homo sapiens), O75164; AlphaScreen JMJD2A-Tudor / H3K4me3 peptide binding; Potency, µM (doses to about 114 µM), for inactives: at the top dose activity change, negative = inhibition, most hits filed as inhibitors; 4.4% of 390,000 active; also: % is scaled to controls: 0 for no effect and ±100 for the full control effect; nearly all actives have a fitted effect of over 50% in size
L3MBTL1 block = qHTS Assay for the Inhibitors of L3MBTL1 | Lethal(3)malignant brain tumor-like protein 1 (Homo sapiens), Q9Y468 | Potency, µM (doses to about 57.1 µM), inactives show top-dose activity, negative = inhibition, usual class: inhibitors | 0.66% of 230,000 active | AlphaScreen L3MBTL1–H3K9me1 peptide binding; also: % is scaled to controls: 0 for no effect and ±100 for the full control effect; nearly all actives have a fitted effect of over 60% in size
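AlphaScreen proximity signal between nickel-chelate acceptor and streptavidin donor beads (final 10 ug/mL) reports binding of 50 nM L3MBTL1 to 75 nM biotin-H3 K9me1 peptide; complex incubated with compounds 30 min at room temperature; cefsulodin titration as control.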
HP1b binding inh = HTS for Inhibitors of HP1-beta Chromodomain Interactions with Methylated Histone Tails | Chromobox protein homolog 1 (Homo sapiens), P83916 | AlphaScreen HP1-beta / biotin-H3K9me3 peptide binding | Potency, µM (titrated, usually from 114 µM), without a hit: at the highest dose activity change, negative = inhibition, most hits filed as inhibitors | 0.56% of 390,000 active | AID 540317, 2011; also: nearly all actives have a fitted effect of over 70% in size
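AlphaScreen: HP1-beta (50 nM) preformed 30 min with biotin-H3(1-18)K9me3 peptide (50 nM) in PBS pH 7.4, 0.01% Tween-20. Compound added for 30 min at RT, then streptavidin donor/nickel chelate acceptor beads (10 ug/mL) for 30 min.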
BAZ2B block = qHTS Assay for Inhibitors of BAZ2B. Bromodomain adjacent to zinc finger domain protein 2B (Homo sapiens), Q9UIF8. AlphaScreen BAZ2B-H3K14Ac peptide displacement. Potency, µM (titrated, usually from 114 µM), inactives show top-dose activity change, negative = inhibition, hits mostly inhibitors. 4.4% of 360,000 active; also: % is scaled to controls: 0 for no effect and ±100 for the full control effect; nearly all actives have a fitted effect of over 60% in size
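Complex of BAZ2B and biotin-H3K14Ac (50 nM apiece) forms over 30 min at RT, then faces library compounds up to 110 uM for another 30 min; AlphaScreen beads added, 20 min dark incubation, luminescence read.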
* hit, by the source's call; ? = inconclusive; nt = no result given; ! = not active in a repeat; [ ] = another dose, or the depositor's remark. An excerpt weighted towards active compounds, which were near 11% of everything screened. Calls follow the shape of the dose curve; as a rule, active = well fitted inhibition curve with a large enough effect; inconclusive = small, poorly fitted or top-dose-only effect; inactive = no such curve, though single readings can be large or run the other way. Potency is read from the fitted curve at half-maximal effect.

SMILES	G9a block	JMJD2A Tudor inh	L3MBTL1 block	HP1b binding inh	BAZ2B block
C/C=C/c1ccc(OCCCCN(C)Cc2ccccc2)c(OC)c1	?	18µM*	-12%	?	50µM*
Cc1cccc(N2CCN(S(=O)(=O)c3ccc4c(c3)C(C)(C)C(=O)N4C)CC2)c1C	nt	?	?	-18%	50µM*
Cc1ccccc1NC(=O)/C(C#N)=C\c1cn(CC(=O)O)c2ccccc12	0%	-10%	4%	31%	-26%
O=C(c1ccc(C(F)(F)F)cc1)N1CCC(=O)N(C(COCc2ccccc2)Cc2ccccc2)CC1 (centres undefined)	56µM*	-15%	-2%	50%	-39%
O=C(Nc1ccccc1N1CCCC1)c1ccc([N+](=O)[O-])o1	3%[12.7 µM]	?	nt	-15%	32µM*
COc1cccc(OC)c1-c1nn2c(-c3ccco3)nnc2s1	35µM*	-2%	-17%	31%	5%
Cc1ccc(S(=O)(=O)Cc2nc(-c3ccc(C(=O)NCc4ccccc4F)cc3)oc2C)cc1	-48%[59 µM]	-12%	nt	22%	?
COc1ccc(C(C#N)N2N=C(C)CC2c2ccccc2)cc1 (centres undefined)	45µM*	-4%	nt	32%	-3%
COc1ccc(N2CCN(C(=O)CN=C3NS(=O)(=O)C(c4ccc(C)cc4)=C3C)CC2)cc1	40µM*	-24%	-14%	-4%	-8%
CCOc1ccc(NC(=O)CN(C)C(=O)c2ccc(N3CCCCC3)c([N+](=O)[O-])c2)cc1OCC	50µM*	?	-3%	-32%	?
C=CCOc1ccc(C2C(C#N)=C(N)N(N(C)C)C3=C2C(=O)CCC3)cc1 (centres undefined)	20%	-11%	nt	26%	-10%
Cc1ccc(-c2nn(-c3ccccc3)cc2C(N)=O)o1	-50%[12.7 µM]	?	-9%	-13%	-35%
C=CCOC(=O)C1=C(C)NC(SCC(=O)OCC)=C(C#N)C1c1ccc(O)c(OC)c1 (centres undefined)	32µM*	-15%	-3%	29%	6%
Cc1cc(S(=O)(=O)N(Cc2ccccc2)Cc2ccc(N(C)C)cc2)ccc1-n1cnnn1	8.9µM*	40µM*	10%[11.4 µM]	-23%	-33%
CCOC(=O)c1cnc(SCC(=O)N2CCN(c3ccccc3)CC2)nc1N	35µM*	-17%	-3%	-1%	-18%
COc1ccccc1NS(=O)(=O)c1cc(N)ccc1N1CCCC1	nt	?	-14%	14µM*	nt
COc1ccc(CN2CCN(Cc3ccc(C)cc3)CC2)c(OC)c1	50µM*	3.2µM*	nt	?	22µM*
COc1ccc(S(=O)(=O)NCCc2sc(-c3cccc(F)c3)nc2C)cc1	4%[59 µM]	-11%	nt	37%	2%
Cc1ccc2sc(C)[n+](CCO)c2c1	28µM*	-17%	nt	12%	nt
c1ccc(CNc2ncnc3c2ncn3Cc2ccccc2)cc1	nt	-17%	nt	30%	nt
O=C(/C=C/c1ccc(-c2ccccc2[N+](=O)[O-])o1)c1ccc(Br)cc1	25µM*	?	-27%	-36%	28µM*
Cc1ccc2c(c1Br)C(O)(CC(=O)c1ccc(F)cc1)C(=O)N2 (centres undefined)	-1%[59 µM]	1%	nt	18%	-9%
COc1cccc(/C=C/c2nc(C#N)c(NCCc3ccc(OC)c(OC)c3)o2)c1	-39%[59 µM]	-24%	nt	-1%	-33%
Cc1ccc2c(c1)C1(C(=O)N2)N2CCCC2C(C(=O)c2ccc3ccccc3c2)C12C(=O)Nc1ccccc12 (centres undefined)	?	50µM*	nt	?	?
c1ccc(-c2nc(NCc3ccco3)c3oc4ccccc4c3n2)cc1	?	89µM*	4%	9%	?
SMILES	G9a block	JMJD2A Tudor inh	L3MBTL1 block	HP1b binding inh	BAZ2B block
NC(=O)NS(=O)(=O)Oc1ccccc1	nt	89µM*	15%	13%	-9%
CCOc1ccccc1-n1c(N)c(C(N)=O)sc1=S	35µM*	-19%	-10%	-34%	-37%
CCOc1ccc(CCNC(=O)Cn2ncn3c(cc4ccccc43)c2=O)cc1OCC	0%[59 µM]	2%	nt	23%	3%
O=C(NCc1ccccn1)C(=O)C1C(=O)Nc2ccccc21 (centres undefined)	50µM*	-4%	nt	32%	79µM*
c1nc(SSc2ncnc3nc[nH]c23)c2[nH]cnc2n1	nt	0.79µM*	nt	?	nt
CCC(C)(C)NC(=O)CN(C(=O)CCC(=O)Nc1nccs1)c1ccc2c(c1)OCCO2	-23%	-10%	nt	10%	?
Cc1ccc([N+](=O)[O-])cc1S(=O)(=O)NCCc1c(C)[nH]c2c(C)cccc12	29%	-10%	-2%	?	-1%
COc1ccc(S(=O)(=O)N2CCN(Cc3ccccc3)CC2)cc1	0%[59 µM]	-12%	-2%	10%	11%
O=C(NCCCN1CCCCC1)c1ccc2c(c1)NC(=O)c1ccccc1S2	50µM*	-19%	nt	21%	-4%[57.1 µM]
Cc1cccnc1NC(=O)CNC(=O)c1cccs1	8%[0.501 µM]	-8%	3%	18%	11%
COc1ccc(NC(=O)Cn2c(=O)nc(-c3ccccc3)c3ccccc32)cc1OC	25%[59 µM]	-21%	nt	33%	-5%
O=S1(=O)C2CC3C=CC2(O3)C(O)C(Cc2ccccc2)N1Cc1cccc(C(F)(F)F)c1 (centres undefined)	nt	-6%	nt	45%	nt
COCc1c(C(=O)N2CCN(S(=O)(=O)c3ccccc3Cl)CC2)oc2ccccc12	18%[12.7 µM]	-12%	-1%	44%	-1%
O=[N+]([O-])c1ccccc1N/N=C1\CC2CC=CC12 (centres undefined)	11µM*	40µM*	?	18µM*	13µM*
COc1ccc(N2C(=O)CC(N(C)CCc3ccc(OC)c(OC)c3)C2=O)cc1 (centres undefined)	nt	-14%	3%	35%	-3%
OCCN1CCN(Cc2cc(Cl)c3cccnc3c2O)CC1	50µM*	13µM*	nt	4%	7.9µM*
CC(=O)Nc1ccc(S(=O)(=O)NNC(=O)c2cccc(Cl)c2)cc1	5.6µM*	-24%	3%	22%	-9%
COc1ccc(C2/C(=C(/O)c3ccc4c(c3)CC(C)O4)C(=O)C(=O)N2CCCn2ccnc2)cc1 (centres undefined)	?	?	nt	5%	?
COc1ccc(-c2cn3nc(N4CCC(C(=O)NCc5ccccc5F)CC4)sc3n2)cc1	-5%[59 µM]	-10%	nt	15%	3%
CN(C)CC(C)(C)CNS(=O)(=O)c1ccc(Cl)c(Cl)c1	?	18µM*!	3%	-11%	?
O=C1CC(c2ccccc2)=Nc2ccccc2N1	3%[12.7 µM]	-13%	nt	17%	6%
Cc1ccc2nc(C3CCN(C(=O)c4ccco4)CC3)[nH]c2c1	56µM*	?	-2%	51%	?
CCN1CCN(c2nc3c(S(=O)(=O)c4ccc(Br)cc4)nnn3c3ccsc23)CC1	10%[59 µM]	-10%	nt	62%	-2%
